Compound activity from PubChem BioAssay.
An excerpt weighted towards active compounds, which were near 2.4% of everything screened.
Cruzain Triton – cruzain (T. cruzi) inhibition with detergent | P25779 | purified cruzain, Z-FR-AMC fluorescence, 0.01% Triton | Potency, µM, without a hit: max response, negative = inhibition, usual class: inhibitors | 200,000 tested, 0.43% active;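 note: plate controls were neutral wells for no effect and buffer without enzyme for full effect; nearly all actives have a fitted effect of over 40% in size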
Target sequence (P25779 123-467 limits assumed): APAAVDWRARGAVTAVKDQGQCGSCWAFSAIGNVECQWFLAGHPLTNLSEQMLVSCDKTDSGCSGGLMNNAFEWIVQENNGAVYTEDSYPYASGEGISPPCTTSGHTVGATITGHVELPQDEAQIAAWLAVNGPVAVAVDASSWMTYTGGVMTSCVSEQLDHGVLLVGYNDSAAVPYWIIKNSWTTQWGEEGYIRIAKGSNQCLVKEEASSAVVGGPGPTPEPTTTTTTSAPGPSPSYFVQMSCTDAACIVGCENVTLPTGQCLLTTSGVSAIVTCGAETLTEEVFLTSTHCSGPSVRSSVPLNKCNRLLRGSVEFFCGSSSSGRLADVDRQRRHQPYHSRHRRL
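Cysteine protease activity tested under reducing, mildly acidic conditions (100 mM sodium acetate pH 5.5, 5 mM DTT) plus 0.01% Triton X-100. Cruzain 1.5 nM; substrate Z-FR-AMC 2 uM; 15 min compound preincubation at room temperature.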
Cruzain noTriton – inhibitors of Trypanosoma cruzi cruzain without detergent; 200,000 tested, 2.3% active; AID 1476; P25779; purified cruzain, Z-FR-AMC fluorescence, no detergent; Potency, µM, for the others: max response, negative = inhibition, hits mostly inhibitors;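 note: plate controls were enzyme without inhibitor for no effect and buffer without enzyme for full effect; nearly all actives have a fitted effect of over 40% in size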
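Purified cruzain at 1.5 nM, pre-incubated 15 min with compound at room temperature in 100 mM sodium acetate pH 5.5, 5 mM DTT, 0.00005% Triton X-100. Reaction started with 2 uM Z-FR-AMC; AMC fluorescence increase over 60 s gives rate.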
Papain inh – blocks papain protease activity, flagging nonselective cruzain hits; shares compounds with Cruzain Triton; purified papain, Z-FR-AMC fluorescence cleavage; Potency, µM, inactives show max response, negative = inhibition, most hits filed as inhibitors; 410 tested, 41% active;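 note: 0% = no-compound wells and -100% = no-enzyme wells; nearly all actives have a fitted effect of over 35% in size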
Target sequence (P00784 whole entry, looked up): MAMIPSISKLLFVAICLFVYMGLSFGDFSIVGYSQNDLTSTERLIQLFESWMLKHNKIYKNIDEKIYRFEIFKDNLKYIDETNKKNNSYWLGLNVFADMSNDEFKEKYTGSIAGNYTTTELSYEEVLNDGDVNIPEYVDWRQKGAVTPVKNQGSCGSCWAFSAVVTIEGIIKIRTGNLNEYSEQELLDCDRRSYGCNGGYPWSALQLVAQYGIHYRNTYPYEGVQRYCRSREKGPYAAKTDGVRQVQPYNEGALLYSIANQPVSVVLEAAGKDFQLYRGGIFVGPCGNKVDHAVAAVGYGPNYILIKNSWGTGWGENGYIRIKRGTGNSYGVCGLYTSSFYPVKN
* hit, by the source's call; ? = inconclusive; · = no result shown; ! = not active in a repeat. Calls come from the whole dose curve; as a rule, active = well fitted curve in the direction sought with a large enough effect; inconclusive = small, poorly fitted or top-dose-only effect, or another doubt; inactive = no such curve, though single readings can be large; an effect the other way counts as inactive or inconclusive. Potency is the fitted concentration of half-maximal effect.

SMILES	Cruzain Triton	Cruzain noTriton	Papain inh
COc1ccc(-n2c(=O)c3c(c4cc(OC)ccc4n3C)n(CCC(C)C)c2=O)cc1	-3%	12%	·
CCc1ccccc1NC(=O)CSc1nnc([C@@H](N)Cc2c[nH]c3ccccc23)o1	10µM*	10µM*	7%
COc1ccc(N(CC(=O)NCc2ccccc2Cl)S(=O)(=O)c2c(C)[nH]c(=O)[nH]c2=O)cc1	0%	-2%	·
COc1ccc(OCCn2c(CCNC(=O)C3CCCCC3)nc3ccccc32)cc1	·	·	-17%
O=c1c(-c2ccc(F)c(F)c2)nc2cncnc2n1Cc1ccccc1Cl	-7%	-20%	·
Cc1cccc(-n2ncc3c(Nc4ccc(C)c(Cl)c4)ncnc32)c1	3%	14%	·
CC(C)C[C@H](NC(=O)OC(C)(C)C)c1nnc(SCc2ccccc2)o1	-2%	12%	·
Nc1ccc2c(c1)C(=O)C(=O)c1ccccc1-2	22µM*	?	16µM*
O=C(Nc1ccc2nc(SCC(=O)N3CCOCC3)sc2c1)c1ccccc1Cl	-7%	-1%	·
COc1cc(OC)cc(C(=O)N/N=C/c2ccc(OC)c(COc3ccc(F)cc3)c2)c1	-6%	-23%	·
Cc1cccc(OCCn2c(SCC(N)=O)nc3ccccc32)c1	-10%	?	·
COc1ccc(-c2csc3c2[N+]2=CCC=C2C3=O)cc1	-8%	-7%	·
COc1cc(SC#N)ccc1N=Cc1c(C)[nH]n(-c2ccc(C)cc2C)c1=O	-2%	-17%	·
COC(=O)c1ccccc1NC(=O)CSc1nc(O)cc(=O)n1C1CCCC1	-2%	?	·
CCOc1ccc(Br)cc1S(=O)(=O)Nc1ccc(C(=O)Nc2ccc(C)cc2)cc1	-4%	32µM*	·
Cc1ccc(N=Cc2c(O)n(-c3cc(Cl)ccc3N3CCOCC3)c(=O)c3ccccc23)cc1C	-1%	6.3µM*	·
COc1ccc(C2CC(=O)N(Cc3ccccc3)c3c2c(C)nn3-c2nc(C)cc(C)n2)c(OC)c1 (stereo not given)	-1%	22%	·
Cc1ccc2[nH]c(=O)c(CN(Cc3ccco3)Cc3nnnn3Cc3ccco3)cc2c1	·	·	-3%
CSc1nc(N(CCO)CCO)c2sc3nc(-c4ccco4)c4c(c3c2n1)CCC4	10µM*	3.2µM*	13µM*
COc1ccc(-n2ccnc(NCCc3ccc(S(N)(=O)=O)cc3)c2=O)cc1Cl	-22%	?	·
NC(=O)c1c(NC(=O)c2noc3c2CCCC3)sc2c1CCCC2	-12%	-4%	·
O=C(Nc1ccccc1N1CCCC1)c1cc2ccccc2o1	-2%	-13%	·
COc1ccc(C2=C(C)C(N3CCC(C(=O)Nc4cc(C)ccc4C)CC3)=NS2(=O)=O)cc1	0%	21%	·
O=c1cc(-c2cccc(-c3ccc(C(F)(F)F)cc3)c2)c2cc3c(cc2o1)OCO3	3%	?	·
CCn1c(C)c(C)c2cc(C(=O)Nc3cccc(Cl)c3)ccc21	-6%	?	·
SMILES	Cruzain Triton	Cruzain noTriton	Papain inh
N#CCSc1nc2scc(-c3cccs3)c2c(=O)n1CCc1ccccc1	7%	16µM*	10%
COc1ccc(C2c3c(ccc4ccccc34)Oc3ncn4nc(Cc5ccc(OC)c(OC)c5)nc4c32)cc1 (stereo not given)	-1%	3%	·
CCOc1ccc(NC(=O)c2ccc3[nH]c(C)c(C)c3c2)cc1	-8%	-19%	·
CCNC(=O)c1ccc2nc(-c3ccccc3)c(-c3ccccc3)nc2c1	·	·	-14%
CCOC(=O)c1sc(N(Cc2ccccc2)C(=O)COC(=O)c2ccccc2O)nc1C	-7%	-16%	·
CCOC(=O)CNC(=O)C1CCCCC1	·	·	-18%
O=C(Nc1ccc(Br)cc1)c1cccc(C(=O)Nc2ccc(Br)cc2)c1	0%	-14%	·
Cc1nn(CCCC(=O)NCc2cccc(Cl)c2)c(=O)c2c1sc1ccccc12	-16%	?	·
CCOC(=O)c1c(S(=O)(=O)NCC(=O)N2CCN(c3cccc(Cl)c3)CC2)c(C)n(C)c1C	3%	?	·
CCc1ccc(-c2nc(CN3CCCC(C(=O)N4CCN(c5cc(Cl)ccc5C)CC4)C3)c(C)o2)cc1 (stereo not given)	-1%	18%	·
COc1ccccc1OCCn1c(CCNC(=O)C2CCCCC2)nc2ccccc21	·	·	2%
CS(=O)(=O)CC[C@@H](C(=O)NCCc1ccccc1)N1Cc2ccccc2C1=O	0%	-4%	·
Cc1ccc(S(=O)(=O)N[C@@H](CCCCN)C(=O)CCl)cc1	0.79µM*	1µM*	4µM*
Cc1ccc(NC(=O)N2CCC3(CC2)Oc2ccccc2C(=O)N3Cc2ccc(F)cc2)cc1	-5%	?	·
Cc1cc(OCCn2c(CCNC(=O)C3CCCCC3)nc3ccccc32)ccc1Cl	2.5µM*	-15%	-6%
NCCSCc1ccccc1Cl	-2%	-14%	·
CCOc1ccc(C(=O)Nc2ccc3oc(-c4cccc5ccccc45)nc3c2)cc1	1%	20%	·
Cc1cccc(C)c1OCCn1c(CCNC(=O)C2CCCCC2)nc2ccccc21	3.5µM*	5%	-26%
O=c1cc(-c2ccccc2F)nc(-c2ccccc2F)o1	4.5µM*	7.9µM*	8%
CCc1ccc2[nH]c(=O)c(CN(Cc3ccccc3)Cc3nnnn3C(C)(C)C)cc2c1	·	·	-26%
CN(C)c1ccc(C2CC(c3c(O)n(C4CCCCC4)c(=O)[nH]c3=O)=Nc3ccccc3S2)cc1 (stereo not given)	-5%	13%	·
COc1ccc2[nH]c(=O)c(NC(N)=S)nc2c1	2.2µM*	1.3µM*	-9%
COc1ccc2cc(C(=O)NCc3ccc4c(c3)CCN4C(=O)c3ccccc3)[nH]c2c1	-1%	?	·
Cc1cc2c(cc3c(SCc4ccccc4Cl)nnc(C)n32)o1	-1%	5%	·
COC(=O)c1cnn(-c2ccc(C(=O)Nc3ccc(C(C)=O)cc3)cc2)c1N	2%	21%	·
SMILES	Cruzain Triton	Cruzain noTriton	Papain inh
COC(=O)c1c(NC(=O)COc2ccc(Cl)cc2)sc(C)c1C	-3%	-4%	·
NC(=S)N/N=C/c1ccc(-c2ccc(Cl)c(Cl)c2)o1	0.63µM*	0.63µM*	6.3µM*
CN(C)CCSCCO	2%	-2%	·
O=Nc1c(O)n(Cc2ccc(Cl)cc2)c2ccccc12	-16%	-14%	·
COC(=O)c1c(NC(=O)/C=C/C(=O)O)sc(Cc2ccccc2)c1C	-10%	13%	·
Cc1cc(NC(=O)Cc2cccs2)no1	-18%	-28%	-17%
Cc1ccc(-n2nc(C)c3c(C(=O)NCc4ccc(F)cc4)cc(C)nc32)cc1	0%	-9%	·
CCc1ccc2[nH]c(=O)c(CN(Cc3cccnc3)Cc3nnnn3Cc3ccccc3)cc2c1	·	·	-4%
CCC(=O)N1CCc2cc(Br)cc(S(=O)(=O)CCC(=O)N3CCN(c4ccccc4F)CC3)c21	0%	1%	·
COC(=O)CN(C#N)c1nc(C)cc(C)n1	-2%	-2%	·
O=C(O)CCC(=O)Nc1ccc(N2CCCCCC2)cc1	3%	-5%	·
COc1cc2c(cc1OC)[C@@]13CCN4CC5=CCO[C@H](CC(=O)O)[C@@H]([C@H]1N2)[C@H]5C[C@H]43	5%	-1%	·
COc1ccc(-c2ccc(-c3nnc(-c4cc(OC)ccc4OC)o3)cc2)cc1	?	25µM*	11µM*
O=C(CNC(=O)C1CCCCC1)OCc1ccccc1	·	·	-32%
O=C(COC(=O)c1cccs1)Nc1ccccc1	2%	-1%	·
COc1cc2c(cc1OC)-c1cc3nc4ccccc4nc3n1C(C)(C)C2	-3%	?	·
CCc1ccc(CNC(=O)C2Cc3cc(S(=O)(=O)N4CCCCCC4)ccc3N2C(C)=O)cc1 (stereo not given)	2%	-6%	·
CCOC(=O)c1cc(C)n(CC2CCC(C(=O)Nc3ccc(C)cc3)CC2)c1C (stereo not given)	-8%	6%	·
COc1ccccc1NC(=O)CSc1nnc(NC(=O)Nc2ccc(C)cc2)s1	-1%	7%	·
Cc1ccc(N2C(=O)[C@@H]3[C@H](C2=O)C2CCCN2[C@@H]3C(=O)c2ccccc2)cc1 (stereo not given in full)	-4%	?	·
O=C(CNC(=O)C1CCCCC1)OCCOc1ccccc1	·	·	-6%
CCCCOc1cccc(C2c3c(-c4cc(C)ccc4O)n[nH]c3C(=O)N2CCOC)c1 (stereo not given)	-17%	10%	·
